Screening results deposited in PubChem by Buhrlage Lab, Dana-Farber Cancer Institute and Novartis Institutes for BioMedical Research (Cambridge, Mass).
The list is not random: actives were taken first. Their share in the collection is about 5%.
USP8 inh – human USP8 deubiquitinase inhibition; P40818; purified USP8, Ub-rhodamine cleavage fluorescence, 30 min; inhibition, % at 20 µM; actives 4.2% (n = 47,000); AID 1645853
Target sequence (P40818 whole entry, looked up): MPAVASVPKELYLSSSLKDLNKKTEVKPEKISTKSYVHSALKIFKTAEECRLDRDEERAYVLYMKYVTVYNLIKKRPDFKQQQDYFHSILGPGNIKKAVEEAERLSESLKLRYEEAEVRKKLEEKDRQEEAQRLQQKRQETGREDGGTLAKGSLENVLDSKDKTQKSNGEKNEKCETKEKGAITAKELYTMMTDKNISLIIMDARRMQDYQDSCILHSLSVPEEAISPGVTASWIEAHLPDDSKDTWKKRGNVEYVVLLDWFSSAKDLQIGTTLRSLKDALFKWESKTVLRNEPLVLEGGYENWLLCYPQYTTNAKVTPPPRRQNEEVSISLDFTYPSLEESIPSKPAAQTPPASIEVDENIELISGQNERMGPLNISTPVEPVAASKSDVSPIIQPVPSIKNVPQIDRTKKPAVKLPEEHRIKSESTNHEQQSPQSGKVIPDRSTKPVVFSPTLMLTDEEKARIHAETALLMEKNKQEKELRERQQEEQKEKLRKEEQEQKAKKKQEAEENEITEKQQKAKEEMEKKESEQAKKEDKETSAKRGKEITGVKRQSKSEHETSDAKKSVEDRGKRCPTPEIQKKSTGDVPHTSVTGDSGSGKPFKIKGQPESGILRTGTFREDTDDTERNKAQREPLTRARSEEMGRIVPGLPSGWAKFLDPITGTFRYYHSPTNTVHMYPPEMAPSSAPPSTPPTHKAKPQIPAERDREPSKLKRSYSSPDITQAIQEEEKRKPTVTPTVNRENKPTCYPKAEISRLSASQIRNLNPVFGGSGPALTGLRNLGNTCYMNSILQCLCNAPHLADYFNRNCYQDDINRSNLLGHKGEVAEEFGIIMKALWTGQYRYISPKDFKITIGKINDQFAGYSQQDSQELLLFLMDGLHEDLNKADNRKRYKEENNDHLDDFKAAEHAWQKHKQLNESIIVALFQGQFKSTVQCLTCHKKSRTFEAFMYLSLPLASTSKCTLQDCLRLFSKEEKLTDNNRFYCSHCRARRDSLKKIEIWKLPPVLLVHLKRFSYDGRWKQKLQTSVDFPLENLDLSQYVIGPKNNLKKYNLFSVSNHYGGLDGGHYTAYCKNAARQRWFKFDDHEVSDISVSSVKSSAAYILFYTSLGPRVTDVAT
USP7 block – human USP7 deubiquitinase inhibition; purified USP7, Ub-rhodamine cleavage fluorescence; inhibition, % at 20 µM; actives 0.3% (n = 47,000); AID 1645854
UCHL1 block – human UCHL1 deubiquitinase inhibition; actives 0.2% (n = 47,000); purified UCHL1, Ub-rhodamine cleavage fluorescence; inhibition, % at 20 µM; P09936
USP10 inh – blocks human USP10 ubiquitin-rhodamine cleavage; purified USP10, Ub-rhodamine fluorescence, 60 min; inhibition, % at 20 µM; actives 1.1% (n = 47,000)
Each line names hits and unclear results; the compound was inactive in the other large screens. Rule as the data show it: active = inhibition above about 30%; inactive = the rest.

COc1ccc(Cl)cc1C(=O)N1C[C@H](c2nc(-c3ccncc3)no2)[C@@H](C)C1	none
CC1CCc2c(sc3nc(CN4CCOCC4)nc(Nc4ccc(C(C)(C)C)cc4)c23)C1 (stereo unspecified)	USP8 inh 31.2
O=C(NCc1ccc2c(c1)OCO2)c1c(O)c2cnn(Cc3ccccc3)c2[nH]c1=O	USP8 inh 57
COc1ccccc1Nc1nc(N)c(C(=O)c2ccccc2F)s1	none
CCc1ccc(NC(=O)C(C)Nc2ccccc2NCCc2ccccc2)cc1 (stereo unspecified)	USP8 inh 64
Cc1cccc(NC(=O)CCc2nnc3c(=O)n(-c4cccc(F)c4)ccn23)c1	USP8 inh 37.8
O=C(NC1CC1)c1nc(-c2cn(-c3ccc(Cl)cc3)nn2)no1	USP8 inh 40
CCOC(=O)c1cc(=O)c2ccc(OCC(=O)Nc3ccc4c(c3)OCCO4)cc2o1	USP8 inh 65
COc1cccc(C(=O)N2c3ccccc3C(C)(c3ccccc3)CC2(C)C)c1 (stereo unspecified)	none
Cc1ccc(NC(=O)Cc2n[nH]c(Cc3ccccc3)n2)c(F)c1	none
O=C(Cn1c(=O)n(Cc2ccc3c(c2)OCO3)c(=O)c2ccccc21)Nc1ccc2c(c1)OCCO2	none
Cc1ccc2cc3c(nc2c1)OC(=O)N(Cc1ccc(C)o1)C3	USP8 inh 50
O=C(CSc1ccc(-c2ccccc2)nn1)Nc1ccc(F)c([N+](=O)[O-])c1	none
CC(=O)c1cccc(NC(=O)COC(=O)c2sc3cc(F)ccc3c2Cl)c1	USP10 inh 31
O=S(=O)(c1ccccc1Cl)N1CCN(CCOc2ccccc2)CC1	none
Cn1c(SCc2nc3ccccc3c(=O)[nH]2)nc2ccccc21	USP8 inh 34
CC(C)(C)c1ccc(C2CC(=O)C3=C(C2)Nc2ccccc2N(C(=O)CCC(=O)O)C3c2cccc([N+](=O)[O-])c2)cc1 (stereo unspecified)	USP10 inh 33
Cc1nc2ccc(NC(=O)COc3ccccc3[N+](=O)[O-])cc2s1	USP8 inh 44
O=C(CNC(=O)c1ccc2nc(-n3cccc3)sc2c1)NCc1ccccc1Cl	USP8 inh 46
Cc1cc(C(=O)NC2CCN(Cc3ccccc3)CC2)c(C)o1	none
Cc1c(CC(=O)N2CCN(c3ccc(Cl)cc3)CC2)c(=O)oc2cc(O)c(Cl)cc12	USP8 inh 41
Cc1noc(-c2cc(=O)n(CC(=O)Nc3ccccc3)c3ccccc23)n1	none
Cc1cccc(NC(=O)CCS(=O)(=O)c2ccc3c(c2)CC(=O)N3C)c1	none
Fc1cccc(Cl)c1COc1cccc(-c2ccnc(-c3ccncc3)n2)c1	none
Cc1ccc(C)c(S(=O)(=O)N(CC(=O)Nc2cc(C)on2)c2cccc(C(F)(F)F)c2)c1	none
O=C(O)CCCCc1cc(O)cc(O)c1	none
CS(=O)(=O)Nc1ccc2c(c1)nc1n2CCN(C2CCCC2)C1	none
N#Cc1cccc(NC(=O)Cn2cccc2-c2nc(-c3ccccc3)no2)c1	USP8 inh 31
COc1ccc2cc3c(nc2c1)OC(=O)N(Cc1ccc(F)cc1)C3	none
Cc1ccc(NC(=O)CC(C)CC(=O)Nc2ccc(C(C)C)cc2)cc1Cl (stereo unspecified)	USP8 inh 31
CCCCCCCc1cc(OC(=O)c2c(CCCCCCC)cc(O)cc2O[C@@H]2O[C@H](CO)[C@@H](O)[C@H](O)[C@H]2O)cc(O)c1C(=O)O	USP8 inh 99, USP7 block 101, UCHL1 block 88, USP10 inh 101
Fc1cccc(C2(c3nc(C4CC4)no3)CCOCC2)c1	none
COc1cc(/C=C2\Oc3cc(OCC=C(C)C)ccc3C2=O)cc(OC)c1OC	none
Cc1c(O)cc(O)cc1O	none
O=C(NCCc1nc2ccccc2n1CCOc1ccccc1Cl)C1CCCCC1	USP8 inh 83, USP10 inh 38
O=C(Cc1ccccc1[N+](=O)[O-])Nc1ccc(S(=O)(=O)Nc2ccccc2Cl)cc1	none
CCN(C=C1NC(=O)c2ccccc2N1)CC(=O)Nc1ccc(Cl)c(C(F)(F)F)c1	USP8 inh 30
COc1ccc(CC(=O)N2CCc3cc(OC)c(OC)cc3C2COc2ccc([N+](=O)[O-])cc2)cc1 (stereo unspecified)	none
CCOc1cccc(C2c3c(oc4ccc(C)cc4c3=O)C(=O)N2CCN2CCOCC2)c1 (stereo unspecified)	USP8 inh 40
Cc1nn(-c2ccc(Cl)cc2)c2c1C(c1ccccn1)N1C(=N2)C=Cc2ccccc21 (stereo unspecified)	none
O=C(CSc1nc2cc(C(F)(F)F)ccc2s1)NCC(=O)c1ccccc1	USP8 inh 31.8, USP7 block 58.5, USP10 inh 45.0
COc1cc2cc(CN(Cc3cccnc3)C(=O)Nc3ccc(Cl)cc3)c(=O)[nH]c2cc1OC	none
CCCCCCCC/C=C\CCCCCCCc1cc(O)cc(O)c1C(=O)O	none
Brc1ccc2nc(Nc3cccc4ccccc34)nc(-c3ccccc3)c2c1	none
COc1ccc(C2CC(=O)Nc3ccc4ccccc4c32)c(OC)c1OC (stereo unspecified)	none
COC(=O)c1ccc(COC(=O)c2cc(C)nc3ccccc23)cc1	none
C=C1C=C(CCC(=O)O)C(=O)OC1/C=C/C=C/C (stereo unspecified)	USP8 inh 98.4, USP7 block 78.4, UCHL1 block 81.1, USP10 inh 95.3
CN1[C@@H](CCC(=O)N2CCCC2)CNC(=O)[C@@H]2[C@H]1CCN2Cc1csnn1	none
COc1cc2c(cc1OC)-c1cc(-c3cc(OC)c(OC)c(OC)c3)cn1CC2	USP8 inh 35.9
Cn1cnc(C(=O)N2CC3(CCN(C(=O)c4cscn4)C3)C2)c1	none
COc1ccccc1C1[C@@H]2CCCC[C@]2(O)CCN1Cc1ccc(C)cc1 (stereo partly specified)	none
O=C1C=C(O)c2c(O)cccc2C1=O	USP8 inh 79
O=C(C1CN(C(=O)c2cnc3ccccc3n2)c2ccccc2O1)N1CCOCC1 (stereo unspecified)	USP8 inh 70
Cc1cccc(-n2nnc3c(=O)n(Cc4ccc([N+](=O)[O-])cc4)cnc32)c1	none
COc1cccc(CNC(=O)CN2CC(C)Sc3ccccc32)c1 (stereo unspecified)	none
N#Cc1cn2c(nc1-c1ccc(Cl)cc1)nc1ccccc12	USP8 inh 71, USP10 inh 53
COc1ccc(-c2ccc(-c3nnn(CCN4CCCCC4)n3)cc2)cc1	USP8 inh 47
Cc1cc(C(=O)N2CCCCC2)c2c(=O)n(Cc3ccc4nonc4c3)c(=O)n(C)c2n1	USP8 inh 43
COCCCNC(=O)c1ccc(Cn2c(=O)c3ccccc3n(CC(=O)Nc3ccc4c(c3)OCCO4)c2=O)cc1	USP8 inh 32
O=c1c(S(=O)(=O)c2cc(F)cc(F)c2)c[nH]c2cc(Cl)ccc12	USP8 inh 80
c1ccc(-c2cc3c(N4CCc5ccccc5C4)ncnc3s2)cc1	USP8 inh 53
CC1CCN(c2ccc3nnc(CCC(=O)NCc4ccco4)n3n2)CC1	none
O=S(=O)(c1ccc(F)cc1)c1nc(-c2ccco2)oc1SCc1ccc(F)cc1	none
O=C(CSc1ccc2nnc(CCNC(=O)c3ccccc3)n2n1)NC1CCCCC1	none
COc1cc(CN(C(=O)c2oc3cc(C)ccc3c2C)c2ccccn2)cc(OC)c1OC	USP8 inh 32
